High-throughput results: PubChem, The Scripps Research Institute Molecular Screening Center
GPR151 ag = activates the human receptor GPR151 | Q8TDV0 | PathHunter beta-arrestin GPR151 cells, luminescence | activation, % at 11.2 µM | 1% of 650,000 active; in the data active = activation above about 4.9%;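 note: 0% = median of compound wells and 100% = cells with positive control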
Target sequence (Q8TDV0 whole entry, looked up): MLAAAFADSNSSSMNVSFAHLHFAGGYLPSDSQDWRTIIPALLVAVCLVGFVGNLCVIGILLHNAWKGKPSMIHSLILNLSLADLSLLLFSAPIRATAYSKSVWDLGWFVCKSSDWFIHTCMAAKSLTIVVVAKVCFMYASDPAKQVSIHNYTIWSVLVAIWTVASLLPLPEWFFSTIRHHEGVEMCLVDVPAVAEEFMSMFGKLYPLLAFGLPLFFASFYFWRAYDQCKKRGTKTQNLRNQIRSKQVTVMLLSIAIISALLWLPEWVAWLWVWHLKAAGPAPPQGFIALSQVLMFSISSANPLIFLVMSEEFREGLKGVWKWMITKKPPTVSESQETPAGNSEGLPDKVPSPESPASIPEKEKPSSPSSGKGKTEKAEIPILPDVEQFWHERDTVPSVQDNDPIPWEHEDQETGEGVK
TEAD-YAP block = TEAD-YAP interaction inhibition. HEK-TIYL cells, TEAD-Gal4/YAP UAS-luciferase luminescence. inhibition, % at 9.12 µM. 1.4% of 640,000 active; in the data active = inhibition above about 32%;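 note: 0% = median of test compound wells and 100% = reference inhibitor wells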
MITF inh = inhibitors of human MITF; O75030; AlphaScreen MITF homodimerization, bead proximity signal; inhibition, % at 2.6 µM; 0.91% of 650,000 active; in the data active = inhibition above about 50%;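 note: 0% = vehicle wells with protein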
FBW7 act = activators of human E3 ligase FBW7 | Q969H0 | 0.13% of 650,000 active | AlphaScreen FBW7–phospho-cyclin E peptide binding, activator screen | AID 1259310 | normalized activity (activation), % at 26.1 µM; in the data active = normalized activity above about 1.9%;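 note: purified mutant Fbw7 with reduced substrate affinity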
MITF inh conf = human MITF inhibition, confirmation. 16% of 4,700 active. AID 1259372. inhibition, % at 2.6 µM. AlphaScreen MITF homodimerization, biotin/His-MITF beads. shares compounds with MITF inh;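 active = inhibition above a cutoff derived from the DMSO control wells, cut at about 28% in these data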;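 note: 0% = MITF dimer wells with DMSO only; inhibitors lower the bead chemiluminescence by keeping MITF from dimerizing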
AS interf DR = optically interferes with AlphaScreen signal in dose response. shares compounds with MITF inh. AlphaScreen optical interference counterscreen, cell-free. IC50, µM. 6% of 480 active. AID 1259373; call rule not given here
AS interf ctr = AlphaScreen optical interference, counter-screen; shares compounds with MITF inh; LysRS AlphaScreen counterscreen, signal interference, triplicate; inhibition, % at 2.6 µM; 7.6% of 4,700 active; AID 1259376;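 active = inhibition above a cutoff derived from the DMSO control wells, cut at about 30% in these data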
* = called active by the depositor. Hits are enriched below; roughly 3.5% of the tested compounds scored in any of these assays.

CCN1CCN(CCOCCOc2ccc(CCC(C)=O)cc2)CC1 was read as GPR151 ag 1, TEAD-YAP block 9, MITF inh 66*, FBW7 act 0, MITF inh conf 7 and AS interf ctr 7.
C[C@@H]1NC(=O)[C@H]2CN(C(=O)NC3CCCCC3)CCN2C1=O was read as GPR151 ag -1, TEAD-YAP block 11, MITF inh 77*, FBW7 act 0, MITF inh conf 74*, AS interf DR >6.5 and AS interf ctr -10.
N#CC1=C(N)Oc2cc(N)ccc2C1c1cccc(Cl)c1 (stereo unspecified) was read as GPR151 ag -1, TEAD-YAP block 1, MITF inh 6 and FBW7 act 0.
Cc1ncc(CO)c(/C=N/NC(=O)c2ccc(Cl)cc2O)c1O was read as GPR151 ag 1, TEAD-YAP block -2, MITF inh 60*, FBW7 act 0, MITF inh conf 9 and AS interf ctr 32*.
For c1ccc(Oc2ccc(Nc3nc(N4CCOCC4)nc4c3ncn4-c3ccsc3)cc2)cc1 the results were GPR151 ag 0, TEAD-YAP block -6, MITF inh 6 and FBW7 act 0.
Screening CCC(=O)Nc1c(C)nn(-c2ccc(C)c(C)c2)c1C returned GPR151 ag -1, TEAD-YAP block -27, MITF inh -2 and FBW7 act 0.
For O=C(c1cccc(F)c1)N1CCN(Cc2ccccc2Cl)CC1 the results were GPR151 ag 1, TEAD-YAP block 3, MITF inh 57*, FBW7 act 0, MITF inh conf -4 and AS interf ctr -1.
`COc1ccc(C2CCN(Cc3cccnc3)CC2)cc1` gave GPR151 ag 0, TEAD-YAP block 2, MITF inh 64*, FBW7 act 0, MITF inh conf 10 and AS interf ctr 9.
Screening Cc1ccc(-n2nc3c(c2NC(=O)c2cccc([N+](=O)[O-])c2C)CS(=O)(=O)C3)c(C)c1 returned GPR151 ag 0, TEAD-YAP block 6, MITF inh 0 and FBW7 act 0.
COc1ccc(CN2CCN(CC3CC=CCC3)CC2)c(OC)c1OC (stereo unspecified) was read as GPR151 ag 1, TEAD-YAP block 12, MITF inh 66*, FBW7 act 0, MITF inh conf -19 and AS interf ctr -2.
CN(C)CCN(C)Cc1ccc([N+](=O)[O-])cc1 was read as GPR151 ag -1, TEAD-YAP block 6, MITF inh 83*, FBW7 act 1, MITF inh conf 16 and AS interf ctr 21.
C=CCc1cc(Cl)ccc1OCCCN1CCN(CC)CC1 was read as GPR151 ag -2, TEAD-YAP block 11, MITF inh 81*, FBW7 act 0, MITF inh conf 1 and AS interf ctr 19.
Screening COc1ccccc1N1CCN(C2CCCN(Cc3ccncc3)C2)CC1 (stereo unspecified) returned GPR151 ag 0, TEAD-YAP block 7, MITF inh 6 and FBW7 act 0.
For O=C1CCCC2=C1C(c1ccc([N+](=O)[O-])o1)C1=C(CCCC1=O)O2 the results were GPR151 ag 0, TEAD-YAP block -7, MITF inh 67*, FBW7 act 0, MITF inh conf 62*, AS interf DR >7.1 and AS interf ctr 8.
COc1ccccc1CNC(=O)CN1CCN(C)CC1 was read as GPR151 ag 0, TEAD-YAP block -6, MITF inh 80*, FBW7 act 0, MITF inh conf 4 and AS interf ctr 13.
CCOc1ccc(OCCCN2CCN(C)CC2)cc1 was read as GPR151 ag 2, TEAD-YAP block -9, MITF inh 79*, FBW7 act 0, MITF inh conf -1 and AS interf ctr 17.
For COc1ccc(CN2CCN(Cc3ccc(Cl)cc3)CC2)c(OC)c1OC the results were GPR151 ag -1, TEAD-YAP block 10, MITF inh 82*, FBW7 act 0, MITF inh conf 10 and AS interf ctr 18.
For CC(C)N(CCNc1nc(NC2CCN(Cc3ccccc3)CC2)nc2c1ncn2C1CCCCC1)C(C)C the results were GPR151 ag -2, TEAD-YAP block 5, MITF inh 58*, FBW7 act 0, MITF inh conf -1 and AS interf ctr 11.
Screening CC(C)C1=NN2C(=N)/C(=C/c3ccc(OCCOc4ccccc4)cc3)C(=O)N=C2S1 returned GPR151 ag 1, TEAD-YAP block -10, MITF inh -6 and FBW7 act 0.
For CCOC(=O)c1ccc(Nc2ncnc3c2cnn3C)cc1 the results were GPR151 ag -1, TEAD-YAP block -17, MITF inh 10 and FBW7 act 0.
For CSc1ccc(CN2CCN(Cc3cccc4ccccc34)CC2)cc1 the results were GPR151 ag 1, TEAD-YAP block -8, MITF inh 74*, FBW7 act 0, MITF inh conf 14 and AS interf ctr 20.
`O=C(CSc1nnc2c(n1)[nH]c1ccccc12)Nc1ccccc1F` gave GPR151 ag -1, TEAD-YAP block -19, MITF inh 0 and FBW7 act 0.
Screening COc1ccc(CN2CCN(CCOCCOc3ccccc3)CC2)c(OC)c1OC returned GPR151 ag 0, TEAD-YAP block 6, MITF inh 75*, FBW7 act -1, MITF inh conf -12 and AS interf ctr -3.
O=C(/C=C/c1ccco1)NC(=S)Nc1cccc(C(=O)O)c1 was read as GPR151 ag -1, TEAD-YAP block -27, MITF inh 69*, FBW7 act -1, MITF inh conf 62*, AS interf DR >6.5 and AS interf ctr 10.
COc1ccccc1N1CCN(C2CCCN(S(=O)(=O)Cc3ccccc3)C2)CC1 (stereo unspecified) was read as GPR151 ag 2, TEAD-YAP block 2, MITF inh 0 and FBW7 act 0.
Cc1[nH]n(-c2nc3ccccc3[nH]2)c(=O)c1C1OC(=O)c2ccccc21 (stereo unspecified) was read as GPR151 ag -1, TEAD-YAP block 13, MITF inh 91*, FBW7 act 0, MITF inh conf 71* and AS interf ctr 100*.
O=[N+]([O-])c1ccc(C2Nc3ccc(Br)cc3C(c3ccccc3)O2)cc1 (stereo unspecified) was read as GPR151 ag 2, TEAD-YAP block 6, MITF inh 57*, FBW7 act 0, MITF inh conf -4 and AS interf ctr 2.
Screening O=C(CCN1CCOCC1)N1N=C(c2cccs2)CC1c1cccs1 (stereo unspecified) returned GPR151 ag -2, TEAD-YAP block -2, MITF inh 9 and FBW7 act 0.
For CCC(C)c1ccc(OCCNCCO)cc1 (stereo unspecified) the results were GPR151 ag 1, TEAD-YAP block -1, MITF inh 56*, FBW7 act 0, MITF inh conf -17 and AS interf ctr -8.
For Cc1cc(C(=O)C(F)(F)F)c(C)n1-c1ccc(N)cc1 the results were GPR151 ag 3, TEAD-YAP block -29, MITF inh 2 and FBW7 act 0.
